Three sequences from PMC7862700, “An all-to-all approach to the identification of sequence-specific readers for epigenetic DNA modifications on cytosine” can be followed below.

Test in all cases: DAPPL (digital affinity profiling via proximity ligation, sequencing); 10 mM Tris-HCl pH 7.5, 50 mM NaCl, 1 mM DTT, 4% glycerol, room temperature, 30 min; GST-TFs on glutathione beads, 16-mer random dsDNA library, 0.1% formaldehyde crosslink after washing; high values mean tight binding
Conditions in all cases: protein: recombinant; tags: N-terminal GST; dsDNA, one strand shown

One assay has as its target T1, FLI1 (Homo sapiens, UniProt Q01543 1-452).
T1 sequence: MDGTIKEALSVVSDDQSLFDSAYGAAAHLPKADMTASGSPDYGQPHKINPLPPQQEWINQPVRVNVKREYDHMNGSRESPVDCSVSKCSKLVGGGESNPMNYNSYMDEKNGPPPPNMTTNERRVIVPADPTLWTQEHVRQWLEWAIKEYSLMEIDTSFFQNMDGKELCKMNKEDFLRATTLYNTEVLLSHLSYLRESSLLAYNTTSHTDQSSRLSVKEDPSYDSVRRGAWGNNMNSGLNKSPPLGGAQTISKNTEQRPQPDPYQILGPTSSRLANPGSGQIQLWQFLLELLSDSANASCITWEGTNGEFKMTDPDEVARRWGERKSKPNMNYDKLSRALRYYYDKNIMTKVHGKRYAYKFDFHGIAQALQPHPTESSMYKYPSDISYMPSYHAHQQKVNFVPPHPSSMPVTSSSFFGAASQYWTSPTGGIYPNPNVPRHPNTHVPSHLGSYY
Put shortly:
(§1)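 Pools were built from human transcription factors expressed in yeast as GST fusions, captured on glutathione beads and DNA-barcoded, along with a tag-only sample. Incubation with 200 nmole of a 16-mer random double-stranded DNA library lasted 30 min at room temperature in Tris/NaCl/DTT/glycerol buffer, and was followed by washing, 0.1% formaldehyde crosslinking, proximity ligation, PCR amplification and Illumina NextSeq500 sequencing. Binding signal is the quotient of each hexamer's read frequency for a factor and its frequency for the tag-only sample.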

The target of the next assay is T2, ELK1 (Homo sapiens, UniProt P19419 1-428).
T2 sequence: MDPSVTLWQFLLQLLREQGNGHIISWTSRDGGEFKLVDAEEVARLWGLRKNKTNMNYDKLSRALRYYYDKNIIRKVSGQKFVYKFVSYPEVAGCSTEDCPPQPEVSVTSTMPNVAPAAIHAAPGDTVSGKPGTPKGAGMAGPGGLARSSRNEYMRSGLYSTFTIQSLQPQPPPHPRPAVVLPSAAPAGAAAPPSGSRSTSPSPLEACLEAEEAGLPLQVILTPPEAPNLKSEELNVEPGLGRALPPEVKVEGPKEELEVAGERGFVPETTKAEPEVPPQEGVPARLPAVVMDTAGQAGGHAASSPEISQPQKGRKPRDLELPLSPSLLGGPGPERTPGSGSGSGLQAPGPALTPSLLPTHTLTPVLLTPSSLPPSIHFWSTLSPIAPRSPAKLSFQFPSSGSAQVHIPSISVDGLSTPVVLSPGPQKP
Put shortly: as §1

Another assay has as its target T3, GABPA (Homo sapiens, UniProt Q06546 1-454).
T3 sequence: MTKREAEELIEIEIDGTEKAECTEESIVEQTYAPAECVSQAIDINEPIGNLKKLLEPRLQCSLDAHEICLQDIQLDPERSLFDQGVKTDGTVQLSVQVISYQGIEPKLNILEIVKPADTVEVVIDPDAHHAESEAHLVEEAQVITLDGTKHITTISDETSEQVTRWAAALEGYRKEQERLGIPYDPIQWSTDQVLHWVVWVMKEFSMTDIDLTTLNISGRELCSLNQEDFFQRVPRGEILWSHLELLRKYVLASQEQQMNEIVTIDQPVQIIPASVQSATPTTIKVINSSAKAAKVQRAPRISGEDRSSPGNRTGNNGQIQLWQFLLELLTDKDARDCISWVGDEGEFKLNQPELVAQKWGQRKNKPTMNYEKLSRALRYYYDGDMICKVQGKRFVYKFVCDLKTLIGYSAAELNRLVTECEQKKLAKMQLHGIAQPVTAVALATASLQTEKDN
In outline:
as §1

Another assay has as its target T4, ERG (Homo sapiens, UniProt P11308 1-479).
T4 sequence: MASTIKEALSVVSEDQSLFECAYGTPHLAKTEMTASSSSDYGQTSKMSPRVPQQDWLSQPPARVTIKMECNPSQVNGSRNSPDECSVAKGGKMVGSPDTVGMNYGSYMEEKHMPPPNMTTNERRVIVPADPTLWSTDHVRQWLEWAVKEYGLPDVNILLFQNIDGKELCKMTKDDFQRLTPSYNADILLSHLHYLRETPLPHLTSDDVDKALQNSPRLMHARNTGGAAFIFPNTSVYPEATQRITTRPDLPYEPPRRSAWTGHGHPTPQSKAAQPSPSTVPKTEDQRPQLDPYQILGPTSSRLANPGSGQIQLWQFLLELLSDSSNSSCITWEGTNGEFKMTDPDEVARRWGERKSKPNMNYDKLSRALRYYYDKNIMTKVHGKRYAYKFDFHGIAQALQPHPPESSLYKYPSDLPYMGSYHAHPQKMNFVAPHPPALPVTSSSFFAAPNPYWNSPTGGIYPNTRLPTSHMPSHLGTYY
In outline:
as §1

The next assay concerns the target ELF1 (Homo sapiens, UniProt P32519 1-619). In outline:
as §1

In another assay the target is SPI1 (Homo sapiens, UniProt P17947 1-270). In outline: as §1
The target of the next assay is SPIB (Homo sapiens, UniProt Q01892 1-262). Put shortly: as §1
Chain of SPIB (Q01892 whole entry): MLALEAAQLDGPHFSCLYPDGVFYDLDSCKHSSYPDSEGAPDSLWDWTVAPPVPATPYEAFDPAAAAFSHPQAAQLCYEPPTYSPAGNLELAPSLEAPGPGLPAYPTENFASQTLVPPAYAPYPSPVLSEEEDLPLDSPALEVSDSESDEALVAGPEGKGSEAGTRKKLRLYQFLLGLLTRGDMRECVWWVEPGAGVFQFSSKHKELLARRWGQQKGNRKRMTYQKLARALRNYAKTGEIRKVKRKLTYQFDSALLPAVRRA
The target in a further assay is T5, ELK3 (Homo sapiens, UniProt P41970 1-407).
T5 sequence: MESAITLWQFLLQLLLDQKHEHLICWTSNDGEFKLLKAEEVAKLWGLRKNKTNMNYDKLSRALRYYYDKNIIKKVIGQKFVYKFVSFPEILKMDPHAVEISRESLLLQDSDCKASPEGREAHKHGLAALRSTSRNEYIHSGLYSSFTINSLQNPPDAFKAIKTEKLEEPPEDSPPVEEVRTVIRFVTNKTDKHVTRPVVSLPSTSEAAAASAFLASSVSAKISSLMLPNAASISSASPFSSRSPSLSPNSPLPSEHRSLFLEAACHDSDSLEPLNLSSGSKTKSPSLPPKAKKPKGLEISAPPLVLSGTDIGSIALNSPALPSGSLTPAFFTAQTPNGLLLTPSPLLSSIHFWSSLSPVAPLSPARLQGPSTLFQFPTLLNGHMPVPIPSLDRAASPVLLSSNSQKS
Put shortly:
as §1

The next assay has as its target ETV5 (Homo sapiens, UniProt P41161 1-510). Put shortly:
as §1

Another assay concerns the target T6, SPIC (Homo sapiens, UniProt Q8N5J4 1-248).
T6 sequence: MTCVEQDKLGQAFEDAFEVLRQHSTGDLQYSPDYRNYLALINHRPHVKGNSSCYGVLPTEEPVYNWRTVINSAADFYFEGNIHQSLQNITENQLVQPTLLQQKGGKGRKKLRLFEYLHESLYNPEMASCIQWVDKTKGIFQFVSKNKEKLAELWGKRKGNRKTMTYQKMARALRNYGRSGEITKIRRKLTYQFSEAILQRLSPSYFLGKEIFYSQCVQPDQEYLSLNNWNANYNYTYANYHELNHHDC
Put shortly:
as §1

For another assay, the target named is T7, ETV3L (Homo sapiens, UniProt Q6ZN32 1-361).
T7 sequence: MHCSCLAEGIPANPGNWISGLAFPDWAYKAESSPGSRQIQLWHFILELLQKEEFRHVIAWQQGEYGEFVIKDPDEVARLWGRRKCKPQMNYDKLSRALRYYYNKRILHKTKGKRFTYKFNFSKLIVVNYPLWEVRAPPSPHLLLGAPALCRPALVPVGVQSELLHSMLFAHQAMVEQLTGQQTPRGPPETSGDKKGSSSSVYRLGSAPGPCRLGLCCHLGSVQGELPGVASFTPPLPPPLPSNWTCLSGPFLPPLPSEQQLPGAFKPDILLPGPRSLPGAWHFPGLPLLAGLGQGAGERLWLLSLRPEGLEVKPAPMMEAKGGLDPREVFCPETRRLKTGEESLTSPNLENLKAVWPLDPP
In outline:
as §1

The next assay concerns the target T8, ETS2 (Homo sapiens, UniProt P15036 1-469).
T8 sequence: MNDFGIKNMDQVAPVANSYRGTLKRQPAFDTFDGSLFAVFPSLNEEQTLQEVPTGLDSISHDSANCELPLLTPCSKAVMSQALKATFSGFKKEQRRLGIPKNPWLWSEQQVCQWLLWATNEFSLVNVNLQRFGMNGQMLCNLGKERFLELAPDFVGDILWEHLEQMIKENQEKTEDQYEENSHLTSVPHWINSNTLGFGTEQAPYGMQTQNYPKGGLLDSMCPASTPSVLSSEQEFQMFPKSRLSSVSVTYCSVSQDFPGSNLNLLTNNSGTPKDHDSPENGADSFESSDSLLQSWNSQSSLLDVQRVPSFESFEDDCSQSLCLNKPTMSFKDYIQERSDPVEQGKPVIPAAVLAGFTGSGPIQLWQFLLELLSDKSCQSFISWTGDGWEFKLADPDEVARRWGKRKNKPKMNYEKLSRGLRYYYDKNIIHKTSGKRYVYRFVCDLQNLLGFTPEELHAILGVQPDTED
Put shortly: as §1

Another assay concerns the target T9, ELF5 (Homo sapiens, UniProt Q9UKW6-2 1-255).
T9 sequence: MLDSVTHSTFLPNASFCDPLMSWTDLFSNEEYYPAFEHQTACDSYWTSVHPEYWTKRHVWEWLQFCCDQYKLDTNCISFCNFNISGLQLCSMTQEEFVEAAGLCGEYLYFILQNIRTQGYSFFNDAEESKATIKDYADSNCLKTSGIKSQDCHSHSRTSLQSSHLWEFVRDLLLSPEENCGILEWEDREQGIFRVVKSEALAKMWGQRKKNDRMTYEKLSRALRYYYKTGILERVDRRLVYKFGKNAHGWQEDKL
Put shortly: as §1

The target of a further assay is T10, ETV3 (Homo sapiens, UniProt P41162-2 1-143).
T10 sequence: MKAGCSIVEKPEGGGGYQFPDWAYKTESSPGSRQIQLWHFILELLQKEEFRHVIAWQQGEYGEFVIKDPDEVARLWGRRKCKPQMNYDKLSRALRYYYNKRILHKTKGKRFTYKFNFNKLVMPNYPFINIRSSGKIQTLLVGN
In outline: as §1

Another assay addresses ETV6 (Homo sapiens, UniProt P41212 1-452). In outline: as §1
A further assay concerns the target ETV1 (Homo sapiens, UniProt P50549 1-477). Put shortly: as §1
The target in the next assay is T11, FEV (Homo sapiens, UniProt Q99581 1-238).
T11 sequence: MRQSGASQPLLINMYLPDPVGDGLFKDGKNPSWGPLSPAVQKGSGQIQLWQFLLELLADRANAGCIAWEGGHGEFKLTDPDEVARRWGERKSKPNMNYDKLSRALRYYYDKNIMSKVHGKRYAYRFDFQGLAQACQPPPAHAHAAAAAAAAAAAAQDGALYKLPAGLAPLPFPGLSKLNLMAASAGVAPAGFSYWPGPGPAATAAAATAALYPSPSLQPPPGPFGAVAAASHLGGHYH
In outline: as §1

The target in a further assay is ELF4 (Homo sapiens, UniProt Q99607 1-663). In outline: as §1
Chain of ELF4 (Q99607 whole entry): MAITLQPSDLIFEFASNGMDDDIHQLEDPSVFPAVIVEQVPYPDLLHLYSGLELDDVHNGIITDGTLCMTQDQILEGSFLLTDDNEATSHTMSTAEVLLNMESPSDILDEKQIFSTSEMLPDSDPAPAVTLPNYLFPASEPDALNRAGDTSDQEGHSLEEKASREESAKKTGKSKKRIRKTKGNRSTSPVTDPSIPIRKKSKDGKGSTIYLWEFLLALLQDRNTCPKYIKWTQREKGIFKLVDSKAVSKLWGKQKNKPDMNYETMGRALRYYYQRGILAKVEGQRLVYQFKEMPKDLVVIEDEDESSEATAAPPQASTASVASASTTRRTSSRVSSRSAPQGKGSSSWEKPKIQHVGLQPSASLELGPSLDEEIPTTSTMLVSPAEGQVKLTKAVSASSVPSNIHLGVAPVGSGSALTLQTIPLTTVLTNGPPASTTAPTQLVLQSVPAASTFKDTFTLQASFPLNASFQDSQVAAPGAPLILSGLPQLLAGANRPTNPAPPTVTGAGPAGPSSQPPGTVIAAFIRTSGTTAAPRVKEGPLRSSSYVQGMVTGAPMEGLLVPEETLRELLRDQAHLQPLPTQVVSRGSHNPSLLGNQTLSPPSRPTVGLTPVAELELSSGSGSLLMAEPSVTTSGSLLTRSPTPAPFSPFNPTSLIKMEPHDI

Chain of ETV5 (P41161 whole entry): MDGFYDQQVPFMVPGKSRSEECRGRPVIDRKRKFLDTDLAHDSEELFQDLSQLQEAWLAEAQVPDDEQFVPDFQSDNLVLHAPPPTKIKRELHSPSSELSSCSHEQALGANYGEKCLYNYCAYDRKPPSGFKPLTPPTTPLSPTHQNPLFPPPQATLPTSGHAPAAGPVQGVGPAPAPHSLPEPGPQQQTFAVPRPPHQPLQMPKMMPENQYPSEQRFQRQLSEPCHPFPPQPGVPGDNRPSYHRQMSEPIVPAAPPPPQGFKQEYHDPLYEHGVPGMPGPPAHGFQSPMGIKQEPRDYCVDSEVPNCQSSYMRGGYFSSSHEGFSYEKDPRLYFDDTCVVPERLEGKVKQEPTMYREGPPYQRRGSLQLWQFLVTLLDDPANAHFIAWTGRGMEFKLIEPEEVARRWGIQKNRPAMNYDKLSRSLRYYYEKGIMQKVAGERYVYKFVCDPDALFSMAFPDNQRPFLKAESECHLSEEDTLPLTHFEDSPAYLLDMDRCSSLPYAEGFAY
Chain of ETV6 (P41212 whole entry): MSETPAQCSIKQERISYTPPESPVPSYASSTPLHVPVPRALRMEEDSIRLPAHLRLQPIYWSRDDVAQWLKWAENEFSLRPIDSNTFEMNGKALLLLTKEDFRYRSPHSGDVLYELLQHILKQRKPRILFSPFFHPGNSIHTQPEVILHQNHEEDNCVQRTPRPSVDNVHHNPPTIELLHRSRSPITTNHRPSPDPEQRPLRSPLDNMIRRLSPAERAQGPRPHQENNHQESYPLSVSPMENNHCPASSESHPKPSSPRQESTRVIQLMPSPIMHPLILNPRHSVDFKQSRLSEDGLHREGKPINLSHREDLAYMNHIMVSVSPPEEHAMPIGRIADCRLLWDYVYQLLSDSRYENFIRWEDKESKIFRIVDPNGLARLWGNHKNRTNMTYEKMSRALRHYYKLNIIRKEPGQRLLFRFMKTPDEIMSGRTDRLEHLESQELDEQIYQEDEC
Chain of ELF1 (P32519 whole entry): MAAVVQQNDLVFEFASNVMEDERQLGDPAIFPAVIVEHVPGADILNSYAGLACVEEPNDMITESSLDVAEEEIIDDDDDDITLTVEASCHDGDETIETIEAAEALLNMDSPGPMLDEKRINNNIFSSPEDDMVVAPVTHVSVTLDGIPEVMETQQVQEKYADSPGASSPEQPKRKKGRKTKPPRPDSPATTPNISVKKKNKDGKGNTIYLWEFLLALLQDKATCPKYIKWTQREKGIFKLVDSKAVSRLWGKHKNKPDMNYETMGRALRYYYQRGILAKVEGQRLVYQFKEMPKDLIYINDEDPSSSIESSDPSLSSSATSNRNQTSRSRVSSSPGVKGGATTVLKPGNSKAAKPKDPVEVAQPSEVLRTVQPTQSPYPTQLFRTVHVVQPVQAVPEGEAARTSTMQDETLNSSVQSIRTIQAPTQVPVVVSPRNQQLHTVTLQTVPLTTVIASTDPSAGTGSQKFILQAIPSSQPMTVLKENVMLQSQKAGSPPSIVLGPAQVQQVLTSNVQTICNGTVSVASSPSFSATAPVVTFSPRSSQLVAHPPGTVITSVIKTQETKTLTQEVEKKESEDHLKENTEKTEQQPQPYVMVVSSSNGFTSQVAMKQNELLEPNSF
Chain of ETV1 (P50549 whole entry): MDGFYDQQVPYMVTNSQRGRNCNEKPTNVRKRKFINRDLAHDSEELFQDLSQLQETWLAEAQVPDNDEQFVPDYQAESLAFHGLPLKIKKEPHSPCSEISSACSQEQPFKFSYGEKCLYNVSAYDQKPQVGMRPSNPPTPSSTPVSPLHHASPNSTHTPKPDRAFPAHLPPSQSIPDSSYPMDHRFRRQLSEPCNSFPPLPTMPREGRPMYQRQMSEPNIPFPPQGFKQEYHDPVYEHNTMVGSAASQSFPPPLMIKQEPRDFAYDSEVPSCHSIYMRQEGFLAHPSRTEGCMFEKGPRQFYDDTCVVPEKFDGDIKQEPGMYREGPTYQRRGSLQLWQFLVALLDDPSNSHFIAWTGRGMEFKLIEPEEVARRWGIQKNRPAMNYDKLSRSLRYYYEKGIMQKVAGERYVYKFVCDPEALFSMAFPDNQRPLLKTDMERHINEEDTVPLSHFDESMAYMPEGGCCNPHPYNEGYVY

Regarding ATGGCG, the binding signal was 1 fold enrichment (6-mer frequency, TF over GST control) with FLI1; 1.05 fold enrichment (6-mer frequency, TF over GST control) with ELK1; 1.04 fold enrichment (6-mer frequency, TF over GST control) in the assay with GABPA; 1.02 fold enrichment (6-mer frequency, TF over GST control) with ERG; 1.06 fold enrichment (6-mer frequency, TF over GST control) in the assay with ELF1; 1.03 fold enrichment (6-mer frequency, TF over GST control) with SPI1. Also, the binding signal with SPIB is 1.01 fold enrichment (6-mer frequency, TF over GST control); with ELK3, 1.01 fold enrichment (6-mer frequency, TF over GST control); with ETV5 it was 1.02 fold enrichment (6-mer frequency, TF over GST control); in the assay with SPIC, 1.16 fold enrichment (6-mer frequency, TF over GST control); with ETV3L, 1.03 fold enrichment (6-mer frequency, TF over GST control); in the assay with ETS2 it was 1.11 fold enrichment (6-mer frequency, TF over GST control). Further, the binding signal was 1.01 fold enrichment (6-mer frequency, TF over GST control) with ELF5; 1.09 fold enrichment (6-mer frequency, TF over GST control) with ETV3; 1.05 fold enrichment (6-mer frequency, TF over GST control) in the assay with ETV6.
For GTTGTA, the binding signal with FLI1 is 1.01 fold enrichment (6-mer frequency, TF over GST control); with ELK1, 1.07 fold enrichment (6-mer frequency, TF over GST control); in the assay with ELF1, 1.01 fold enrichment (6-mer frequency, TF over GST control); with ETV5 it was 1.08 fold enrichment (6-mer frequency, TF over GST control); with SPIC, 1.01 fold enrichment (6-mer frequency, TF over GST control); in the assay with ETV1 it was 1.01 fold enrichment (6-mer frequency, TF over GST control). Besides, the binding signal with ETV3L was 1.07 fold enrichment (6-mer frequency, TF over GST control); in the assay with ETS2, 1.03 fold enrichment (6-mer frequency, TF over GST control); with ETV3, 1.01 fold enrichment (6-mer frequency, TF over GST control).
AGTGCC: the binding signal in the assay with FLI1 was 1.06 fold enrichment (6-mer frequency, TF over GST control); in the assay with ERG, 1.01 fold enrichment (6-mer frequency, TF over GST control); in the assay with SPI1, 1.32 fold enrichment (6-mer frequency, TF over GST control); with SPIB, 1.01 fold enrichment (6-mer frequency, TF over GST control); in the assay with ELK3 it was 1.05 fold enrichment (6-mer frequency, TF over GST control); with FEV it was 1.04 fold enrichment (6-mer frequency, TF over GST control). Besides, the binding signal in the assay with ETV5 is 1.03 fold enrichment (6-mer frequency, TF over GST control); in the assay with SPIC, 1.19 fold enrichment (6-mer frequency, TF over GST control); in the assay with ELF4 it was 1.01 fold enrichment (6-mer frequency, TF over GST control); in the assay with ETV1, 1.04 fold enrichment (6-mer frequency, TF over GST control); in the assay with ETV3L, 1.07 fold enrichment (6-mer frequency, TF over GST control); with ETV3, 1.05 fold enrichment (6-mer frequency, TF over GST control). Further, in the assay with ETV6, the binding signal is 1.16 fold enrichment (6-mer frequency, TF over GST control).
